The source of these data is ChEMBL document CHEMBL3988442, “University of Dundee, Small-Polar-MMV Screening Library” (2021).

The target in assay [1] is T1, Aspartate--tRNA(Asp/Asn) ligase (Mycobacterium tuberculosis (strain ATCC 25618 / H37Rv)) (UniProt P9WFW3). Further: in the data most compounds retested in dose-response had high values.
T1 sequence (whole entry): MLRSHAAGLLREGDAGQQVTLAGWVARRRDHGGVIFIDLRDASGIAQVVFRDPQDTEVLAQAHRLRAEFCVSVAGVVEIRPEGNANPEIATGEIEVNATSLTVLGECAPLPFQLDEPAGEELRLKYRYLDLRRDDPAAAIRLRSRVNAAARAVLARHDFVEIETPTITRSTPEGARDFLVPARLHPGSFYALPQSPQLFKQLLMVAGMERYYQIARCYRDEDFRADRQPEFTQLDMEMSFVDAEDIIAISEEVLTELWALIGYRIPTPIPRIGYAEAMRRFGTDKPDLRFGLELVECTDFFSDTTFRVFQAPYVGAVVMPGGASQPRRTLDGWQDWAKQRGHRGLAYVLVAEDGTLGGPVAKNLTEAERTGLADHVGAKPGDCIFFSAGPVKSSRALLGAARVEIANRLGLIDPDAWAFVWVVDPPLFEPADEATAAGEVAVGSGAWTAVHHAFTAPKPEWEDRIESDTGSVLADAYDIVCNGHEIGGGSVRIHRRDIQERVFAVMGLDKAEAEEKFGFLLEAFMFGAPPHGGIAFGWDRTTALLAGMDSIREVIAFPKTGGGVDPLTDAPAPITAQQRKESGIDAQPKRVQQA
Kind of assay: Assay for Asp RNA synthetase-1 from Mycobacterium tuberculosis. In kind it is functional. Also noted: scale not given: direction of the effect not stated beside the values. The following applies: 30 µM.

Assay [2] has as its target Shiga toxin 2 (Escherichia coli O157:H7) (UniProt P09385+P09386). The assay can be described thus: E. coli 0.157:H7 Shiga Toxin SOP - stx2 screening assay. Conditions: 30 µM. Also noted: scale not given: direction of the effect not stated beside the values. In kind it is functional.

`CCc1ncc2c(n1)CN(Cc1nc(-c3ccsc3)no1)CC2`: the Percent Effect is -0.759% in assay [1] and 13.8% in assay [2].
In the case of `O=C(c1n[nH]c2c1CCN(Cc1nccs1)C2)N1CCCC1`, the Percent Effect is -0.578% in assay [1] and -3.88% in assay [2].
For `O=C(c1cccn2ccnc12)N1CCCN(c2cccnn2)CC1`, the Percent Effect is 2.1% in assay [1] and 22.9% in assay [2].
For `CCOc1ccc(Cl)c(C(=O)NCc2ccc(C(=O)NC)cc2)n1`, the Percent Effect was -2.66% in assay [1] and 13% in assay [2].
With `CCc1noc(C2CCN(C(=O)CCn3nc(C)cc3C)CC2)n1`, the Percent Effect in assay [1] was 8.14%; in assay [2], -32.8%.
For `CC(C)c1nc2c(n1C)CCN(CC(=O)Nc1ccc(Cl)cn1)C2`, the Percent Effect in assay [1] was 3.34%; in assay [2], -0.161%.
Regarding `Cc1cccc(NC(=O)c2sccc2C)n1`, the Percent Effect was -4.94% in assay [1] and -1.59% in assay [2].
Turning to `Cc1nc(CN2CCc3cncnc3C2)oc1C`, the Percent Effect was -1.67% in assay [1] and -14.4% in assay [2].
In the case of `CC(C)CCn1[nH]c(CNc2ccccc2)nc1=O`, the Percent Effect in assay [1] was 5.27%; in assay [2] it was -8.36%.
With `Cc1cnn(CC2CN(Cc3nc(N)c4ccccc4n3)CCO2)c1` (configuration not stated), the values for the Percent Effect in assay [1] and in assay [2] were 3.58% and 20.2%, respectively.
Regarding `CCc1ccsc1C(=O)N1CCN(CC(O)CC)CC1` (configuration not stated), the Percent Effect in assay [1] was 1.06%; in assay [2], -26.4%.
In the case of `CC(=O)Nc1nc(C(=O)N2CCCC(n3nc(C)cc3C)C2)cs1` (configuration not stated), the Percent Effect was -0.815% in assay [1] and 10.8% in assay [2].
As to `Cc1cnn(CCNCCCOc2ccccc2)c1`, the figures for the Percent Effect in assay [1] and in assay [2] were -1.12% and -1.37%, respectively.
On the same counts, the results for `Cc1ccccc1CN1CCCN(C2CCOC2=O)CC1` (configuration not stated) are -0.409% and 15%.
Turning to `COCCNC(=O)CN1CCN(c2nc(C)cs2)C(C)C1` (configuration not stated), the Percent Effect in assay [1] is -0.728%; in assay [2], -15.9%.
For the compound `O=C(COC[C@H]1CC[C@H]2[C@H](CCN2c2ncccn2)O1)N1CCCC1`, the figures for the Percent Effect in assay [1] and in assay [2] were -2.51% and -24.1%, respectively.
On the same counts, the results for `CCn1ccnc1CN1CCN(CCOc2ccccc2OC)CC1` are -3.95% and -17.6%.
On the same counts, the results for `O=C(Cn1cc(-c2ccccc2)ncc1=O)Nc1ccncc1` are 1.91% and -0.041%.
`Cc1cc(C)n(CC2CCCCN2CCCS(N)(=O)=O)n1` (configuration not stated): the Percent Effect is -7.33% in assay [1] and -48% in assay [2].
As to `CC(C)c1ccc(C(C)NC(=O)N2CCC(n3cncn3)CC2)cc1` (configuration not stated), the Percent Effect in assay [1] was -0.885%; in assay [2], 3.93%.
`Cc1nnc(CN2CCC(N(C)Cc3nnc(C4CC4)n3C)C2)o1` (configuration not stated): the Percent Effect in assay [1] is -1.43%; in assay [2], 18.5%.
With `O=C(c1ccc(Cl)o1)N1CCCC(c2cc(C(F)(F)F)[nH]n2)C1` (configuration not stated), the figures for the Percent Effect in assay [1] and in assay [2] were 3.23% and 38.7%, respectively.
On to `CCCS(=O)(=O)NC(C)C(=O)NCc1ccc(N2CCCC2)nc1` (configuration not stated), for which the Percent Effect in assay [1] amounted to 2.42%; in assay [2] it was 7.72%.
`CCOCC1CC2(CCN(Cc3ccccn3)CC2)CO1` (configuration not stated): the Percent Effect in assay [1] was 0.869%; in assay [2] it was -0.96%.
On to `NC(=O)C1CN(Cc2c[nH]cn2)CCN(C2CCOCC2)C1` (configuration not stated), for which the values for the Percent Effect in assay [1] and in assay [2] were -0.938% and -0.548%, respectively.
On the same counts, the results for `Cc1cc(O)c(OCC(=O)/N=c2\[nH]cc(C)s2)cn1` are -2.4% and -6.58%.
